Reference: PubChem BioAssay AID1851 (National Center for Advancing Translational Sciences (NCATS), 2009)
Among all 16,000 compounds or so, about 4,000 (25%) were called active. Another 26% or so got no clear call; they are omitted. The list is a sample of the results. Unmarked numbers belong to inactive results. The call rests on the fitted dose curve; in most records, active means well fitted curve in the direction sought with a large enough effect; inconclusive means small, poorly fitted or top-dose-only effect, or effect the other way; inactive means no such curve, though single readings can be large or run the other way. Square brackets hold non-standard residues; d marks the D form. Peptide text beside a SMILES is read from it. * marks the point of attachment. ξ: configuration not given here. Cbz = O=C(OCc1ccccc1)*; ξA = CC(N)C(=O)O

Biological target: Cytochrome P450 2C9 (Homo sapiens) (UniProt P11712)
Sequence (P11712 whole entry, looked up): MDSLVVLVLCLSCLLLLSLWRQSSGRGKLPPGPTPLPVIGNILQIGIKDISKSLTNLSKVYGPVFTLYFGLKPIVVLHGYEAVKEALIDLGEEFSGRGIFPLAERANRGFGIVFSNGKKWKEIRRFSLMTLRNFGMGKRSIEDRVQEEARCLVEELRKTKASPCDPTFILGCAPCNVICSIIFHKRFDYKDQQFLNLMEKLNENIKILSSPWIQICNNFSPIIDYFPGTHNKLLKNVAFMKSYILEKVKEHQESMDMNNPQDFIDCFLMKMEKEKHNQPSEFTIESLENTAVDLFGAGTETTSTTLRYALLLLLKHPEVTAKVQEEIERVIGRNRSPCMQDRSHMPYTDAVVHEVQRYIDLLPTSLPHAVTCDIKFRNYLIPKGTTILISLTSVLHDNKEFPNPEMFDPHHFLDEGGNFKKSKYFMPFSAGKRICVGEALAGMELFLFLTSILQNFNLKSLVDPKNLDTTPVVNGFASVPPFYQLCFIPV
Experiment: Cytochrome panel assay with activity outcomes
Settings: recombinant CYP, pro-luciferin dealkylation, luminescence, p450-cyp2c9; series mostly up to 57.1 µM
On the % scale 0 is the no-effect control and ±100 the full control effect.

Compound	activity, negative = inhibition	AC50
CC(C)C(=O)NCCn1ccc2ccccc21	–	inactive
CC(=O)[C@H]1CC[C@H]2[C@@H]3C=CC4=CC(=O)CC[C@@]4(C)[C@H]3CC[C@]12C	–	inactive
CN(C)/C=C/C(=O)c1ccc(F)cc1	–	inactive
COc1cc(-c2nnc(SC/C=C/c3ccccc3)n2N)cc(OC)c1OC	–	inactive
C[C@@H](C(=O)Nc1ccc2ccccc2c1)[C@@H]1C[C@@]1(C)[C@@H](NC(=O)c1cnccn1)c1ccccc1	–	0.0631 µM (active)
Cc1ccc(-n2c(C)nnc2SCC(=O)N2CCc3ccccc3C2)cc1C	–	inactive
CCOC(=O)C1=C(C)NC2=C(C(=O)C(C(=O)OCC)C(c3ccc(OC)cc3)C2)C1c1ccccn1 (stereo not given)	–	8.91 µM (active)
COc1ccc(C(C(=O)NC2CCCCC2)N(C(=O)c2sc(C)nc2C)c2ccc(C(C)=O)cc2)cc1 (stereo not given)	–	inactive
O=C1C(C2=NC(C(=O)O)C3C(=O)N(c4ccc(Cl)cc4)C(=O)C23)=C(O)c2ccccc21 (stereo not given)	–	inactive
O=C(O)c1nc(-c2ccccc2)[nH]c1C(=O)O	-21.7% [at 11.4 µM]	–
O=C(Cc1ccc(Cl)cc1)Nc1cccc(-c2nnc(-c3ccco3)o2)c1	–	0.178 µM (active)
O=C(O)CN(CCN(CC(=O)O)CC(=O)O)CCN(CC(=O)O)CC(=O)O	–	inactive
O=C1C(Cc2ccccc2)SC(=Nc2ccccc2)N1c1ccccc1 (stereo not given)	–	15.8 µM (active)
Cc1ccc(C(=O)N/C(=C\c2ccc([N+](=O)[O-])cc2)C(=O)NCCc2ccccc2)cc1	–	inactive
C[C@H](N[C@@H](C)COc1ccccc1)[C@H](O)c1ccc(O)cc1	-13.1% [at 25.6 µM]	–
CCOc1ccc(N2C(=O)CN=C2Nc2ccccc2Cl)cc1	–	inactive
CCn1c(C)c(/C=N/Nc2nc3ccccc3s2)c2ccccc21	–	inactive
O=C1NCC2(CCN(CCc3ccccc3)CC2)O1	–	inactive
CCNc1ncc2nc(-c3ccc(F)cc3)c(=O)n(-c3ccc(OC)cc3)c2n1	–	inactive
O=[N+]([O-])C1=CC=C2C(=NC3(CCCCC3)N2O)C1=NC1CCCCC1	–	3.55 µM (active)
COc1cccc(C2C(C(=O)c3cc4ccccc4o3)=C(O)C(=O)N2c2cc(C)on2)c1OC (stereo not given)	–	14.1 µM (active)
CCNc1ncc2nc(C)c(=O)n(CCc3ccccc3)c2n1	–	inactive
O=C(NCC1COc2ccccc2O1)C1C2C=CC3(CN(Cc4cccs4)C(=O)C13)O2 (stereo not given)	–	31.6 µM (active)
Cc1ccc(OCCCN2C(=O)C(=O)c3cccc(C)c32)cc1	–	8.91 µM (active)

Compound	activity, negative = inhibition	AC50
CCCC(=O)Nc1nnc(CCN2CCCCC2)s1	–	inactive
O=C(Cc1cccs1)N1CCC(c2nc3c(nnn3Cc3ccccc3Cl)c(=O)[nH]2)CC1	–	0.224 µM (active)
Cn1c(=O)[nH]c2ncn(C)c2c1=O	–	inactive
CN(C)C(=O)CCc1nc(-c2ccc(C(C)(C)C)cc2)no1	–	inactive
O=C(NNC(=S)NCc1ccco1)c1ccc(Cl)s1	–	4.47 µM (active)
NC1(C(=O)O)C[C@H](C(=O)O)[C@H](C(=O)O)C1 (stereo not given in full)	–	6.31 µM (active)
CC(C)CC(C(=O)OCC(=O)Nc1ncc(Cl)cc1Cl)N1C(=O)c2ccccc2C1=O (stereo not given)	–	7.08 µM (active)
COC(=O)c1c(-c2ccc3ccccc3c2)csc1NC(=O)Cc1ccc(OC)c(OC)c1	–	0.447 µM (active)
O=C(C1CCN(S(=O)(=O)N2CCOCC2)CC1)N1CCN(Cc2ccccc2)CC1	–	inactive
COc1ccc(C(C(=O)NC2CCCC2)N(Cc2ccc(F)cc2)C(=O)c2ccn[nH]2)cc1OC (stereo not given)	–	inactive
COC(=O)CNC(=O)C(C)NC(=O)CNC(=O)OCc1ccccc1 (stereo not drawn) (Cbz-Gly-[ξA]-Gly-OMe)	–	inactive
O=C(OCC(=O)c1cccs1)c1cccc(C(=O)OCC(=O)c2cccs2)n1	–	8.91 µM (active)
Cc1cc(N2CCN(C)CC2)nc2ccc(NC(=O)CCC(=O)NCc3ccco3)cc12	–	inactive
COc1ccc2cc3[n+](cc2c1OC)CCc1cc2c(cc1-3)OCO2	–	inactive
CC(=O)c1ccc(S(=O)(=O)NC(=O)NC2CCCCC2)cc1	-9.98% [at 25.6 µM]	–
CCCn1c(C)nc2c(c1=O)c1nc3ccccc3nc1n2CCC1=CCCCC1	–	5.62 µM (active)
CC(=O)Nc1ccc(NC(=O)CSc2nnc(-c3ccccc3)n2Cc2ccc3c(c2)OCO3)cc1	–	11.2 µM (active)
O=C1NC(=O)C(c2ccccc2[N+](=O)[O-])=C1Nc1ccc(O)c(Cl)c1	–	inactive
CN(C)C(=C(C#N)C#N)N1CCN(c2ccc(Cl)c(Cl)c2)CC1	–	12.6 µM (active)
COC(=O)N1CCC2(CC1)CN(C(=O)Nc1cccc(C#N)c1)C2	–	inactive
CCNc1ncc2nc(-c3ccc(OC)cc3)c(=O)n(-c3ccc(OC)cc3)c2n1	–	inactive
COc1ccccc1CNc1cc(-c2c(C)noc2C)ncn1	-2.44% [at 2.29 µM]	–
COC(=O)C/C=C\[C@@H](C)[C@@H](/C=N\O[C@@H](C)CN1CCCc2nc(C)c(C)cc21)OC	-19.3% [at 11.4 µM]	–
CCNc1ncc2nc(-c3ccc(OC)cc3)c(=O)n(Cc3cccc(OC)c3)c2n1	–	inactive

Compound	activity, negative = inhibition	AC50
Cc1ccc2nc(SCc3nc4c(cnn4-c4ccccc4)c(=O)[nH]3)[nH]c2c1	–	4.47 µM (active)
Fc1ccc(COc2ccc(Br)cc2CNCc2ccncc2)cc1	–	3.98 µM (active)
O=C(CCCc1ccccn1)c1ccccc1	-17.1% [at 11.4 µM]	–
O=C1CC[C@H](N2C(=O)c3ccccc3C2=O)C(=O)N1	–	inactive
O=C(O)C(=O)/C=C(\O)c1ccc(Br)cc1	-19.1% [at 11.4 µM]	–
C=CCNc1oc(/C=C/c2ccccc2)nc1C#N	–	4.47 µM (active)
Fc1cccc(NC(=S)NCCCN2CCOCC2)c1	–	inactive
COc1ccccc1N1CCN(c2nc(-c3ccccc3)cc(C(F)(F)F)n2)CC1	–	5.62 µM (active)
O=C(N/N=C\c1cccc(O)c1)c1ccncc1	1.23% [at 11.4 µM]	–
Cc1[nH]nc(N2CCCCCC2)c1[N+](=O)[O-]	–	17.8 µM (active)
O=C1[C@H]2[C@H]3[C@H](O)[C@H](O)C/C(=N/OC[C@@H](O)COCc4ccco4)[C@H]3CC[C@@H]2C(=O)N1C1CCCCC1	23.1% [at 11.4 µM]	–
C=CCCCCCCCCC(=O)Nc1c[nH]c(=O)[nH]c1=O	–	inactive
Cn1c(=O)c2c(nc(NCCNc3nc4c(c(=O)n(C)c(=O)n4C)n3C)n2C)n(C)c1=O	3.94% [at 11.4 µM]	–
NCCCCCCNS(=O)(=O)c1cccc2c(Cl)cccc12	–	3.16 µM (active)
Cc1ccc(C)c(S(=O)(=O)N2CCC(c3nc4c(nnn4Cc4ccc(F)cc4)c(=O)[nH]3)CC2)c1	–	1.58 µM (active)
O=C(O)c1ccc(NS(=O)(=O)Cc2ccccc2)cc1	-7.98% [at 11.4 µM]	–
CC[C@@H]1OC(=O)[C@H](C)[C@H](O[C@@H]2C[C@](C)(OC)[C@H](O)[C@H](C)O2)[C@H](C)[C@H](O[C@@H]2O[C@@H](C)C[C@@H](N(C)C)[C@@H]2O)[C@](C)(O)C[C@H](C)[C@@H]2N[C@H](COCCOC)O[C@H]([C@@H]2C)[C@]1(C)O	–	inactive
C/C(=N\N=C1\NC(=O)CC(C(=O)O)S1)c1cccs1 (stereo not given)	–	inactive
O=C(c1cnccn1)N1CCC[C@@]2(CCN(c3cccc(-c4ccccc4)c3)C2)C1	–	7.94 µM (active)
CCNc1ncc2nc(-c3ccc(Cl)cc3)c(=O)n(Cc3cccc(OC)c3)c2n1	–	inactive
O=C(Nc1ccccc1C(=O)Nc1ccc2c(c1)OCO2)c1ccco1	–	1.41 µM (active)
O=C(c1ccco1)N1CCN(c2cc(=O)n(C3CCCCC3)c(=O)[nH]2)CC1	–	inactive
O=C(CN1CCN(S(=O)(=O)c2ccc(F)cc2)CC1)Nc1ccc(Cl)c(C(F)(F)F)c1	–	inactive
Cc1ccc(OCC(=O)N2CCN(c3ccc([N+](=O)[O-])c(N4CCOCC4)c3)CC2)cc1	–	7.94 µM (active)

Compound	activity, negative = inhibition	AC50
CS(=O)(=O)Nc1cccc(-c2ccc3ncnc(NC4CC4)c3c2)c1	-17.7% [at 2.29 µM]	–
CC1(C)OC[C@@H]2O[C@H](n3cnc4c(N)nc(Cl)nc43)[C@@H](OS(C)(=O)=O)[C@@H]2O1	2.13% [at 11.4 µM]	–
c1ccc2c(c1)nnn2CN1CCOCC1	15.8% [at 11.4 µM]	–
CCc1c2c(nc3cccc(SC)c13)COC2	–	inactive
COc1ccc2c(=O)cc(-c3ccncc3)oc2c1OC	-7.78% [at 11.4 µM]	–
O=C1C=C[C@@H](O)[C@H]2[C@@H]3C(=O)N(c4cccc(Oc5ccccc5)c4)C(=O)[C@@H]3CC[C@H]12	-24.8% [at 11.4 µM]	–
COc1ccc(-n2nnnc2SCC(=O)Nc2ccccc2)cc1	–	inactive
CN(C)CCCN1c2ccccc2Sc2cnccc21	5.82% [at 11.4 µM]	–
CC(C)=NO[C@@H](C)c1cn([C@@H]2COC[C@@H]2O)nn1	11.5% [at 11.4 µM]	–
O=C(Nc1ccc(S(=O)(=O)N2CCCCC2)cc1)c1ccc(CN2CCc3ccccc3C2)cc1	–	3.16 µM (active)
CSC1(SC2=NCCN2)SC2(NCCN2)S1	-10.8% [at 11.4 µM]	–
COc1ccc([C@@H](Nc2ccccn2)c2cc(C(C)(C)C)cc(C(C)(C)C)c2O)cc1	–	2.51 µM (active)
O=C(c1csnn1)N1CCC2(CC1)CCN(c1ncccn1)CC2	–	inactive
NCCSSCCN	–	inactive
CC(/C=C1\N=C(SCc2ccccc2Cl)SC1=O)=C\c1ccccc1	–	1.58 µM (active)
Cc1ccc(C(=O)N/N=C/c2ccc([N+](=O)[O-])s2)cc1	–	inactive
Oc1ccccc1CNn1cnnc1	–	inactive
CCCN1CCN(CCCNC(=O)Cn2nc(-c3ccc(C)cc3)ccc2=O)CC1	–	inactive
Cc1ccccc1C(C(=O)NCc1ccccc1)N(Cc1ccco1)C(=O)c1ccccn1 (stereo not given)	–	10 µM (active)
O=C(COc1ccccc1C(=O)N/N=C\c1ccc(O)c(O)c1)N/N=C/c1ccc(O)c(O)c1	–	12.6 µM (active)
CCOC(=O)c1cnn(-c2nc(-c3ccc(F)cc3)cs2)c1C(F)(F)F	–	12.6 µM (active)
CC(=O)C1=NOC(CNC(=O)c2c(-c3ccccc3Cl)noc2C)C1 (stereo not given)	–	inactive
c1ccc(C(CCN2CC3CCC(CC3)C2)c2ccccc2)cc1	8.36% [at 11.4 µM]	–
